From PubChem
Sampled rows, rich in hits. Any-hit rate of the full collection: about 12%.
SARS PLpro yeast: SARS-CoV PLP inhibition in yeast; actives 0.19% (n = 330,000); Potency, µM (series often up to 32.9 µM), for inactives: at the top dose activity, positive = growth rescue, actives largely listed as activators; AID 485353; S. cerevisiae expressing SARS-CoV PLpro, growth rescue; calls by dose curve; further: 0% is about no effect; nearly all actives have a fitted effect of over 55% in size
Sm TGR block: S. mansoni TGR enzyme inhibition; Q962Y6; purified TGR, DTNB reduction, TNB absorbance 405 nm; Potency, µM (top dose mostly 114 µM), for inactives: at the top dose activity change, negative = inhibition, hits mostly inhibitors; actives 3% (n = 360,000); further: on the % scale 0 is the no-effect control and ±100 the full control effect; nearly all actives have a fitted effect of over 60% in size
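TGR 20 nM + NADPH 100 uM (dispensed conc.), cpd preinc 15 min RT; start with NADPH (500 uM addition) then DTNB (15 mM addition). Kinetic TNB absorbance, 405 nm filter. Four-parameter Hill fit across titration.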
Pf growth 48h: P. falciparum growth inhibition at 48 hours (one generation) | P. falciparum luciferase growth in erythrocytes, 48 h | Potency, µM (top dose mostly 28.7 µM), for inactives: at the top dose activity change, negative = inhibition, most hits filed as inhibitors | actives 5.9% (n = 310,000); further: on the % scale 0 is the no-effect control and ±100 the full control effect
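Erythrocytes infected with P. falciparum carrying an integrated firefly luciferase reporter (2% hematocrit, 0.1% parasitemia final) were exposed to compounds in RPMI 1640 with 0.5% Albumax at 37 C, 5% CO2. Growth inhibition was scored as reduced luminescence.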
Pf growth 96h: P. falciparum growth inhibition at 96 hour, primary screen for plastid delayed-death inhibitors; P. falciparum luciferase reporter growth, 96 h; Potency, µM (doses to about 28.7 µM), without a hit: at the top dose activity change, negative = inhibition, usual class: inhibitors; actives 6.9% (n = 320,000); AID 504834; further: on the % scale 0 is the no-effect control and ±100 the full control effect
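Delayed-death screen, second-generation endpoint: infected erythrocytes, 2% hematocrit, 0.05% parasitemia final; 96 hours at 37 C, 5% CO2; luciferase detection reagent; luminescence decrease equals reduced growth.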
* = called active by the depositor; ? = inconclusive; nt = no result given; [ ] = remark or other dose. Unless noted, the call rests on the fitted dose curve; in most records, active means well fitted curve in the direction sought with a large enough effect; inconclusive means small, poorly fitted or top-dose-only effect, or another doubt; inactive means no such curve, though single readings can be large; an effect the other way counts as inactive or inconclusive. Potency means the concentration at half of the fitted maximal effect.

SMILES	SARS PLpro yeast	Sm TGR block	Pf growth 48h	Pf growth 96h
Cc1noc(C)c1COC(=O)c1ccccc1Oc1ccccc1	0%	0%	-5%	13µM*
CN(CCC1CCCCO1)C(=O)CCc1nnc(Cc2c[nH]c3ccccc23)o1 (configuration not stated)	27%	89µM*	?	?
Cc1ccc(O)c(C(=O)c2cnc3c(c2)COc2ccc(C)cc2-3)c1	-25%	-4%	13µM*	?
Brc1ccc2ncnc(NCc3ccccc3)c2c1	-19%	-2%	?	130%
CCN(CC)CCCNC(=O)c1ccc(N2CCCCC2)c(NS(=O)(=O)c2ccc(C)cc2)c1	-1%	-25%	?	?
Cc1ccc(-n2ncc(C(=O)NCCN3CCOCC3)c2C2CCN(C(=O)OC(C)(C)C)CC2)c(C)c1	nt	-7%	nt	nt
COc1cc(-c2nc(C(=O)NC3CCN(Cc4ccccc4)CC3)cc3c2[nH]c2ccccc23)cc(OC)c1OC	-1%	-19%	?	2.1µM*
Cc1ccc(CN(Cc2cccn2-c2nnc(N3CCCC3=O)s2)C(=O)Nc2cc(C)cc(C)c2)cc1	nt	5%	nt	nt
Cc1ccc(CCNC(=O)C2CCN(S(=O)(=O)c3ccc4c(ccn4C)c3)CC2)cc1	nt	-2%	nt	nt
CCOc1ccc(N(CC(=O)N2CCCC2)S(=O)(=O)c2ccc(F)cc2)cc1	?	-26%	-11%	1%
COc1ccc(NC(=O)COc2coc(CN3c4ccccc4CC3C)cc2=O)cc1 (configuration not stated)	-3%	1%	?	8.3µM*
Cc1ccccc1OCCNC(=S)Nc1ccccc1	6%	-14%	?	?
COc1ccc(/C=C/C(=O)c2cc(Br)ccc2O)cc1OC	0%	2%	-24%	?
O=C(c1ccc(Cl)c(Cl)c1)N1CCC(=O)N(C(COCc2ccccc2)Cc2ccccc2)CC1 (configuration not stated)	-6%	-16%	?	12µM*
C#CCOCCOCCOCCNc1nc(N2CCN(C(=O)CCCCCCCCCCNC(=O)[C@H]([C@@H](C)CC)n3cc(CCCCN=C(N)N)nn3)CC2)nc(N2CCN(C(=O)CCCCCCCCCCNC(=O)[C@H](CO)n3cc(CCCCCN)nn3)CC2)n1	-3%	45µM*	5.2µM*	5.2µM*
O=C(COc1ccc(S(=O)(=O)N2CCCC2)cc1)NCc1ccco1	6%	-33%	nt	-24%
CCN(CC)CCCNC(=O)CNC(=O)c1nn(-c2ccc(OC)cc2)c(=O)c2ccccc12	4%	-20%	-14%	9.3µM*
Cc1ccc(C2(C)NC(=O)N(CC(=O)N3CCN(S(=O)(=O)c4cccc(F)c4)CC3)C2=O)cc1 (configuration not stated)	4%	-5%	-19%	12µM*
COc1ccc(-c2nc(C)c(CCNC(=O)C(=O)Nc3cccc(F)c3)s2)cc1OC	nt	3%	nt	nt
CC(OC(=O)CC1CCCCC1)C(=O)Nc1cccc(C#N)c1 (configuration not stated)	2%	0%	?	8%
O=C(CC1C(=O)NCCN1Cc1ccc(F)cc1)NCCOc1cccnc1 (configuration not stated)	1%	?	-23%	?
Cc1ccc2c(c1)-c1ncc(C(=O)c3cc(Br)ccc3O)cc1CO2	-2%	-2%	1.7µM*	?
O=C(C1=C[C@@H](c2coc3ccccc3c2=O)C[C@@H](OCCCCO)O1)N1CCN(Cc2ccc3c(c2)OCO3)CC1	-1%	-10%	?	3.3µM*
Cc1cc(C(=O)CCC(=O)N(C)CC(=O)Nc2ccc(OC(F)(F)F)cc2)c(C)s1	4%	-10%	?	-29%
Nc1nc(NCC2CCCO2)nc(Nc2ccc(F)cc2)c1[N+](=O)[O-] (configuration not stated)	1%	-4%	?	5.9µM*
SMILES	SARS PLpro yeast	Sm TGR block	Pf growth 48h	Pf growth 96h
O=C(Nc1cccc(F)c1)c1oc2ccccc2c1NC(=O)C12CC3CC(CC(C3)C1)C2	nt	-5%	nt	nt
O=C(Cn1cc(C(F)(F)F)ccc1=O)N1CCc2ccccc21	-4%	nt	nt	nt
CCn1c(=O)n(-c2ccc3c(c2)OCO3)c2nc(-c3ccc(C(C)C)cc3)nc(C(N)=O)c21	nt	-12%	nt	nt
CCOC(=O)c1c(NC(=O)COc2ccccc2F)sc2c1CC(C)(C)NC2(C)C	-10%	-1%	12µM*	?
COc1cc2c(cc1OC)CN(Cc1cc(OC)c(O)c(OC)c1)CC2	-1%	8.9µM*	-2%	?
Cc1ccc(NS(=O)(=O)c2ccc(-c3ccc(=O)[nH]n3)o2)cc1Cl	1%	-4%	3%	9.3µM*
O/N=C/c1ccnc(SCc2ccc(Cl)cc2)n1	-1%	12%	142%	326%
O=C(NCc1ccccn1)c1ccco1	1%	50µM*	8%	-90%[5.75 µM]
Cc1cc(-c2ccco2)n(CC(=O)NCc2ccccc2)n1	-7%	?	nt	-22%
CCCC1(c2ccccc2)NC(=O)N(CC(=O)N2CC(=O)Nc3ccccc32)C1=O (configuration not stated)	2%	-12%	2.9µM*	?
CN1C(=O)N(CC(=O)N2CCN(S(=O)(=O)c3ccc4c(c3)CCC4)CC2)C(=O)C12CCCCC2	-4%	4%	3%	35%
COCCNC(=O)c1cc2cc(Br)cc(OC)c2oc1=O	-1%	2%	12%	?
COc1ccccc1OCC(=O)Nc1sc2c(c1C(N)=O)CCC2	-2%	nt	nt	nt
CCCOc1ccc(N2C(=O)CC(N3CCN(c4nc5ccccc5s4)CC3)C2=O)cc1 (configuration not stated)	-27%	40µM*	-7%	1%
CCn1c(CNC(=O)c2ccccc2F)nnc1SCC(=O)NC1CCCCC1C (configuration not stated)	0%	nt	-3%	14%
C/C(=N/NS(=O)(=O)c1ccc(Cl)cc1)c1ccncc1	-1%	28µM*	19%	?
N#C/C(=C(/O)CN1CCOCC1)c1nc(-c2ccccc2)cs1	2%	-1%[11.4 µM]	nt	?
C[C@@H]1C[C@H]2[C@H]3C[C@@H](F)C4=CC(=O)C=C[C@]4(C)[C@@]3(Cl)[C@@H](O)C[C@@]2(C)[C@@H]1C(=O)COC(=O)C(C)(C)C	nt	nt	4.8µM*	4.8µM*
Cc1ccc(C)c(S(=O)(=O)NCCN2CCOCC2)c1	1%	-8%	10%	38%
Cc1onc(-c2c(F)cccc2Cl)c1C(=O)N=C(N)N1CC(C)OC(C)C1 (configuration not stated)	1%	-5%	?	10µM*
CCCCOc1ccc(S(=O)(=O)N2CCN(c3ccc(N4CCN(CC)CC4)nn3)CC2)cc1	5%	0%	12µM*	?
CCOC(=O)C1CCCN(c2c(N3CCC(N4CCCCC4)CC3)c(=O)c2=O)C1 (configuration not stated)	-3%	89µM*	nt	-8%
O=C(Oc1cc(=O)oc2ccccc12)c1cccnc1Cl	7%	-3%	1%	-5%
O=C(NCc1ccccn1)c1ccc(OC2CCN(Cc3ccc(CO)o3)CC2)cc1	0%	?	30%	-28%
CCC1CCCCN1C(=O)CCc1nnc(Cc2c[nH]c3ccccc23)o1 (configuration not stated)	-1%	25µM*	-27%	?
CN1C2CCC1CC(OC(=O)c1ccc(Cl)cc1)C2 (configuration not stated)	?	6%	?	1%
O=C(c1ccco1)N1CCN(c2ncnc3c2nnn3Cc2ccccc2Cl)CC1	-19%	-14%	12µM*	-24%
